# Data from PubChem BioAssay AID651597 (National Center for Advancing Translational Sciences (NCATS), 2012).
# The campaign covered roughly 1,100 compounds. About 390 (35%) were called active. Inconclusive results (about 30%) are left out. Calls follow the shape of the dose curve; as a rule, active = well fitted inhibition curve with a large enough effect; inconclusive = small, poorly fitted or top-dose-only effect; inactive = flat fitted curve, though single readings scatter. This is one part of the list. Where a call stands in place of a potency, no number is given.
# Target: Luciferin 4-monooxygenase (Photinus pyralis) (UniProt P08659)
# Test: qHTS of Nrf2 Activators: Hit Validation in Secondary FLuc Assay; also: nearly all actives have a fitted effect of over 65% in size
# Conditions: firefly luciferase inhibition counter-screen, luminescence; series mostly up to 57.5 µM
# Outline: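 Counter-screen on purified firefly luciferase with ATP and D-luciferin at Km concentrations; compounds flagged if they inhibit the enzyme, indicating possible reporter stabilization rather than ARE activation.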
# Potency is read from the fitted curve at half-maximal effect.
row,SMILES,Potency
1,COC(=O)c1sccc1NC(=O)c1ccccc1F,inactive
2,CCc1nc(N)c(C#N)c(-c2ccco2)c1C,inactive
3,O=C(CCS(=O)(=O)c1ccccc1)Nc1nc2ccc(F)cc2s1,inactive
4,Cc1cc(C)cc(NC(=O)/C=C/c2ccc([N+](=O)[O-])s2)c1,inactive
5,Cc1ccccc1CS(=O)(=O)c1cnc2ccccc2n1,inactive
6,O/N=C/c1ccc2cccc(OCc3ccccc3)c2n1,inactive
7,Cc1ccc2oc(-c3cccc(NC(=O)c4ccc(Br)o4)c3)nc2c1,8.49 µM (active)
8,O=C(CN1CCS(=O)(=O)CC1)N/N=C/c1cccc(C(F)(F)F)c1,inactive
9,Oc1c(-c2cc(-c3ccco3)[nH]n2)ccc2ccccc12,0.953 µM (active)
10,COc1cccc(-c2nc(-c3ccccc3)no2)c1,0.151 µM (active)
11,Cc1ccsc1/C=N/N=C1\C(=O)Nc2ccccc21,3.38 µM (active)
12,Nc1c(Cl)c(Cl)nc(C(=O)N/N=C/c2ccco2)c1Cl,inactive
13,O=c1oc2ccc(Cl)cc2nc1/C=C(\O)c1ccco1,inactive
14,O=C(NC1CCCCC1)N(c1ccccc1)c1nnc(-c2cccc([N+](=O)[O-])c2)s1,16.9 µM (active)
15,O=[N+]([O-])c1cc(Cl)cc(/C=N/Nc2nc3ccccc3s2)c1O,13.5 µM (active)
16,COc1ccc(NC(=O)C2CC(=O)N/C(=N/N=C/c3ccco3)S2)cc1 (centres undefined),inactive
17,CC(=O)N1CCc2c(sc(NC(=O)CCS(=O)(=O)c3ccccc3)c2C#N)C1,inactive
18,COc1ccc(N(CCCN2C(=O)c3cccc4cccc(c34)C2=O)C(=O)c2ccncc2)cc1,inactive
19,COc1ccc(Cl)cc1NC(=O)c1cc(-c2ccco2)on1,inactive
20,Nn1c(-c2ccccc2)nc2cc(Cl)ccc2c1=O,inactive
21,O=C(O)c1ccc2c(=O)n3c(nc2c1)/C(=C/c1cccc(Cl)c1Cl)CC3,inactive
22,O=C(c1ccco1)c1cn(CC(=O)N2CCCc3ccccc32)c2ccccc12,inactive

row,SMILES,Potency
1,O=C(c1ccc([N+](=O)[O-])o1)N1CCN(c2nc3c(Cl)cccc3s2)CC1,inactive
2,N#Cc1ccccc1N/C=C/C(=O)c1ccc(Cl)cc1,0.12 µM (active)
3,Cc1ccc(C)c(-c2nnc(NC(=O)c3ccc([N+](=O)[O-])o3)o2)c1,inactive
4,Cc1cc(NCc2ccco2)n2c(nc3ccccc32)c1C#N,inactive
5,Nc1ccc2c(c1)Cc1c(F)cccc1-2,7.57 µM (active)
6,O=C(Nc1cccnc1)C1(F)C(F)(F)C(F)(F)C(F)(F)C(F)(F)C1(F)F,inactive
7,O=C(Nc1ccc(F)cc1)c1nsc(Cl)c1Cl,1.69 µM (active)
8,CCn1ncc(Br)c1C(=O)Nc1cc([N+](=O)[O-])ccc1C,inactive
9,Cc1[nH]c2ccccc2c1N=Nc1ccccc1C(=O)O,8.49 µM (active)
10,O=C(/C=C/c1ccccc1Cl)Nn1cnc2ccccc2c1=O,inactive
11,COc1ccc(NC(=O)CSc2ccc(-c3ccco3)nn2)c(OC)c1,3.38 µM (active)
12,CC(=O)COc1ccc2c(c1C)O/C(=C\c1ccco1)C2=O,0.601 µM (active)
13,O=[N+]([O-])c1ccc(/C=N/Nc2ccc3ccccc3c2)o1,1.69 µM (active)
14,CC1CN(c2sc(S(C)(=O)=O)nc2S(=O)(=O)c2ccc(Cl)cc2)CC(C)O1 (centres undefined),inactive
15,c1ccc(C2=Nn3c(nnc3-c3ccco3)SC2)cc1,26.9 µM (active)
16,O=C(NN/C(=N/S(=O)(=O)c1ccc(Cl)cc1)c1ccccc1)c1cccc(Cl)c1,3.01 µM (active)
17,CCOC(=O)c1ccsc1NC(=O)CCS(=O)(=O)c1ccccc1,inactive
18,CCCCC1C(=O)N(c2ccccc2)N(c2ccc(O)cc2)C1=O (centres undefined),10.7 µM (active)
19,O=C(Nc1nnc(-c2ccccc2F)s1)C1CCCO1 (centres undefined),10.7 µM (active)
20,O=C(Nc1nc2ccsc2c(=O)s1)c1ccco1,10.7 µM (active)
21,Cc1ccc(N=C2NC(=O)/C(=C/C=C/c3ccco3)S2)cc1,8.49 µM (active)
22,S=C(NNc1ccc2ccccc2c1)NC1CCCCC1,6.75 µM (active)

row,SMILES,Potency
1,Cc1cccc(CC2S/C(=N/N=C/c3ccco3)NC2=O)c1 (centres undefined),inactive
2,COc1ccc(-c2csc3nc(-c4cccnc4)nc(Cl)c23)cc1OC,12 µM (active)
3,Cc1ccc2nc(/C(C#N)=C\c3ccc([N+](=O)[O-])o3)[nH]c2c1,8.49 µM (active)
4,O=C(Nc1nc2c(Cl)cccc2s1)c1ccc([N+](=O)[O-])o1,10.7 µM (active)
5,Cc1ccc(Sc2cnn(-c3ccccc3)c(=O)c2Cl)cc1,inactive
6,O=[N+]([O-])c1cccc2ccc(/C=C/c3ccc(F)cc3)nc12,2.39 µM (active)
7,O=c1oc2ccccc2nc1/C=C(\O)c1ccc(Br)cc1,6.01 µM (active)
8,CC(=O)N(/N=C1\Sc2ccccc2C1=O)c1ccccc1,0.301 µM (active)
9,FC(F)(F)c1cc(-c2ccco2)nc(NCc2ccco2)n1,inactive
10,N#CC1=C(N)Oc2c(ccc3ccccc23)C1c1ccsc1 (centres undefined),16.9 µM (active)
11,Cc1nc2ccccc2c(=O)n1NCc1cc(Br)cs1,inactive
12,Clc1ccc(/C=C/c2ncc3ccccn23)cc1,1.51 µM (active)
13,Cc1cc(C)n2nc(-c3ccc(F)cc3)cc2n1,1.51 µM (active)
14,O=C(Cn1cnc2ccccc21)N/N=C/C(Br)=C/c1ccccc1,inactive
15,COc1ccccc1C(=O)NCc1nc2cccnc2n1Cc1ccc(F)cc1,inactive
16,Cc1ccc2c(N)c(C(=O)c3ccccc3)sc2n1,9.53 µM (active)
17,CCCN(C(=O)c1ccco1)c1nnc(-c2ccccc2C)s1,6.75 µM (active)
18,O=C(Nc1ccccc1)c1cc([N+](=O)[O-])ccc1Cl,inactive
19,C/C(=N\NC(=O)c1cccc(S(=O)(=O)N2CCCC2)c1)c1ccco1,inactive
20,Cc1ccc2cc3c(NC(=O)c4ccco4)nn(C)c3nc2c1,12 µM (active)
21,Cc1ccc(O)c(NC(=O)c2cc([N+](=O)[O-])ccc2Cl)c1,inactive
22,O=c1oc2ccc(Br)cc2cc1-c1nc2ccccc2o1,inactive

row,SMILES,Potency
1,NS(=O)(=O)c1ccc(O)c(NC(=O)c2ccc([N+](=O)[O-])o2)c1,16.9 µM (active)
2,Cn1c(NCC2CCCCC2)nc2cc(-c3ccsc3)sc2c1=O,inactive
3,Cc1sc(NC(=S)NC(=O)c2ccccc2)c(C#N)c1C,12 µM (active)
4,Cc1ccc(S(=O)(=O)CCSC(=N)N)cc1,inactive
5,COc1ccccc1NC(=O)c1cc(Cl)nc2ccccc12,inactive
6,O=C(/C=C/c1ccco1)Nc1cccc(S(=O)(=O)N2CCOCC2)c1,13.5 µM (active)
7,CN1CCN(c2sc(S(C)(=O)=O)nc2S(=O)(=O)c2ccc(Cl)cc2)CC1,inactive
8,Cn1nc(C(=O)Nc2c(-c3ccccc3)nc3sccn23)c2ccccc2c1=O,inactive
9,COc1cc(NC(=S)Nc2ccccn2)c(OC)cc1Cl,inactive
10,CNc1ccc(Br)cc(C(=O)/C=C/c2ccc(Cl)cc2Cl)c1=O,4.78 µM (active)
11,C#CCSc1nnc(-c2sc3ccccc3c2Cl)o1,2.39 µM (active)
12,Oc1ccccc1-n1nc2ccc3nonc3c2n1,inactive
13,Cc1cc(C)n(-c2nc3ccccc3c(=O)n2OCc2ccc(F)cc2)n1,inactive
14,O=C(N=Nc1c(O)[nH]c2ccc(Br)cc12)c1ccco1,10.7 µM (active)
15,COc1cccc(-c2nc3n(n2)CCc2ccccc2-3)c1,0.953 µM (active)
16,O=C(/C=C/c1ccco1)NCC(=O)N/N=C/c1ccc(Cl)cc1,inactive
17,c1ccc2c(-c3nc4ncccc4o3)cccc2c1,13.5 µM (active)
18,OCC1OC(n2cnc3c(NCc4ccccc4O)ncnc32)C(O)C1O (centres undefined),inactive
19,Cc1csc(NC(=O)c2cc(-c3ccco3)nc3ccccc23)n1,5.36 µM (active)
20,O=C(CSc1ccc(-c2ccco2)nn1)N1CCCCCC1,16.9 µM (active)
21,COc1ccc(N2CCCC2)c(NC(=O)c2ccc([N+](=O)[O-])o2)c1,inactive
22,Fc1cc(F)c2nc(Nc3nc4cc5c(cc4s3)OCO5)sc2c1,5.36 µM (active)

row,SMILES,Potency
1,C/C(=N\NC(=O)c1cccc(Br)c1)c1ccccn1,8.49 µM (active)
2,O=C(CC1S/C(=N/N=C/c2ccco2)NC1=O)Nc1ccccc1 (centres undefined),inactive
3,CNc1nc(N)c([N+](=O)[O-])c(Nc2cccc(Cl)c2)n1,inactive
4,O=C(/C=C/Nc1ccc(F)c(Cl)c1)c1ccco1,1.69 µM (active)
5,O=C(Nc1nc2ccccc2[nH]1)c1ccc(Cl)c([N+](=O)[O-])c1,2.69 µM (active)
6,O=C(Nc1ncc2c(n1)-c1ccccc1CC2)c1cccs1,10.7 µM (active)
7,COc1ccc(Cl)cc1NC(=O)c1cc(-c2ccccc2O)n[nH]1,inactive
8,CCCc1nc([N+](=O)[O-])c(S(=O)(=O)c2ccccc2)n1CC(C)C,inactive
9,CC1CCc2c(cc(-c3ccccc3)n2-c2ccc(C(=O)NC(C)C)cc2)C1 (centres undefined),inactive
10,Cc1c(Nc2nc3ccccc3n3cnnc23)cccc1[N+](=O)[O-],inactive
11,Cc1ccc(/C=C/C(=O)Nc2ccc([N+](=O)[O-])c(NC(=O)/C=C/c3ccc(C)o3)c2)o1,1.2 µM (active)
12,Cc1csc(NC(=O)Nc2ccccc2[N+](=O)[O-])n1,2.69 µM (active)
13,Cc1cc(O)cc2c1C(=O)/C(=C/c1ccco1)O2,2.39 µM (active)
14,CC(=O)OC1(C(C)=O)CCC2C3CC(C(F)(F)F)C4=CC(=O)CCC4(C)C3CCC21C (centres undefined),inactive
15,N#Cc1c(-c2ccco2)cc(-c2ccccn2)nc1N,12 µM (active)
16,COc1ccc([C@H]2Cc3cccc(O)c3C(=O)O2)cc1O,inactive
17,CN1CCN(S(=O)(=O)c2ccc(Sc3nnnn3-c3ccccc3)c([N+](=O)[O-])c2)CC1,inactive
18,COC(=O)[C@@]1(Sc2ccc(C)cc2)CC(=O)N(C(=O)/C=C/c2ccccc2)[C@@H]1c1ccccc1,inactive
19,O=C(NNC(=O)C12CC3CC(CC(C3)C1)C2)c1cccc([N+](=O)[O-])c1,inactive
20,CSc1ccc(C2NN=C(c3ccccc3)S2)cc1 (centres undefined),0.0426 µM (active)
21,O=C(/C=C/c1ccc(-c2ccccc2[N+](=O)[O-])o1)c1ccccc1,5.36 µM (active)
